Measurements: PubChem BioAssay (NCATS)
Inconclusive results are not listed. Active and inactive are the calls of the source. The call rests on the fitted dose curve; in most records, active means well fitted curve in the direction sought with a large enough effect; inconclusive means small, poorly fitted or top-dose-only effect, or another doubt; inactive means no such curve, though single readings can be large; an effect the other way counts as inactive or inconclusive.
Further: nearly all actives have a fitted effect of over 70% in size.
On the % scale 0 is the no-effect control and ±100 the full control effect.

Test: Primary qHTS for inhibitors of nuclear receptor binding SET domain protein 2 (NSD2) in an isogenic RCH-ACV NSD2 p.E1099K mutant (9B) (AID 1645876)
Details: RCH-ACV NSD2 E1099K (9B) viability, CellTiter-Glo, 72 h; series mostly up to 44.9 µM; activity change, negative = viability loss: at the top concentration
For `CCN1CCN(c2cc(-c3ccc(F)cc3)c3c(n2)CCCCCC3)CC1`, the “activity change, negative = viability loss” value was 3.99% [at 17.3 µM] (inactive).
In the case of `CCC1(c2cnc[nH]2)Cc2ccccc2C1`, the “activity change, negative = viability loss” value is reported as -19.1% (inactive).
For `CC(C(=O)O)c1ccc(/C=C2\CCCCC2=O)cc1` (stereo not drawn), the “activity change, negative = viability loss” value was -1.93% (inactive).

Test: Primary qHTS for inhibitors of nuclear receptor binding SET domain protein 2 (NSD2) in an RCH-ACV wild type WT cells (2C) (AID 1645877); further: potency means the concentration at half of the fitted maximal effect
Details: RCH-ACV (leukaemia line) NSD2 WT (2C) viability, CellTiter-Glo, 72 h; series mostly up to 44.9 µM; activity change, negative = cell killing: at the top concentration
With `CC(=O)O[C@@H]1CC2C3CCc4cc(OC(=O)c5ccccc5)ccc4C3CCC2(C)[C@H]1OC(C)=O` (stereo partly drawn) the “activity change, negative = cell killing” value was -2.68% (inactive).
For `CCOc1ccc(NS(=O)(=O)c2ccc(N)cc2)nn1`, the “activity change, negative = cell killing” value was -0.165% (inactive).
In the case of `CCN(CC)CC(=O)Nc1c(C)cccc1C(=O)OC`, the “activity change, negative = cell killing” value is reported as 2.1% (inactive).
In the case of `Cn1cc(S(C)=O)c(=O)c2ccc(F)cc21` (stereo not drawn), the “activity change, negative = cell killing” value is reported as -0.903% (inactive).
In the case of `O=C(O)c1ccc(OCCN2CCCCC2)cc1`, the “activity change, negative = cell killing” value is reported as 5.23% (inactive).
With `COC(=O)c1cc(Cl)ccc1NS(=O)(=O)C(F)(F)F` the “activity change, negative = cell killing” value was 6.22% (inactive).
In the case of `OC[C@]1(O)OC[C@@H](O)[C@H](O)[C@@H]1O`, the “activity change, negative = cell killing” value is reported as -5.87% (inactive).
With `O=C(CCCl)NCc1ccccc1` the “activity change, negative = cell killing” value was 6.95% (inactive).
With `CCO[C@H](Cc1ccc(OCCc2ccc(OS(C)(=O)=O)cc2)cc1)C(=O)O` the “activity change, negative = cell killing” value was -4.82% (inactive).
In the case of `Cc1nc([N+](=O)[O-])cn1-c1ccc([N+](=O)[O-])cc1`, the “outcome” value is reported as “inactive”.
In the case of `CC(C)=CCNc1ncnc2c1ncn2[C@@H]1O[C@H](CO)[C@@H](O)[C@H]1O`, the Potency is reported as 1060 nM (active).
For `O=C(CCCCC(=O)Nc1c(I)cc(I)c(C(=O)O)c1I)Nc1c(I)cc(I)c(C(=O)O)c1I`, the “activity change, negative = cell killing” value was -10.3% (inactive).
For `O=C(CO)[C@@H](O)[C@H](O)[C@@H](O)CO`, the “outcome” value was “inactive”.
For `C#CC(C)(CC)OC(=O)c1ccccc1C(=O)O` (stereo not drawn), the “outcome” value was “inactive”.
In the case of `CCN1CCN(c2cc(-c3ccc(F)cc3)c3c(n2)CCCCCC3)CC1`, the “outcome” value is reported as “inactive [at 17.3 µM]”.
